Data published in PubChem BioAssay (NCI).
About 83,000 compounds went through this panel and 20% of them were active in at least one assay; those are over-represented in the sample as a whole.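 Results are percent growth after 48 hours of single-concentration exposure. 100 means growth as in untreated cells, lower positive values show inhibition; negative values down to -100 show cell death.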 Active and inactive are the calls of the source. How the source made its calls: active means growth percent below 10; inactive means the rest.

How the values were obtained:
Assay in all cases: NCI-60 one-dose screen, 48 h (100 = growth as untreated, 0 = no growth, -100 = all killed)
Conditions in all cases: 10 µM unless noted
[1] = system: HCT-15 colon
[2] = system: HT29 colon
[3] = system: SNB-75 CNS
[4] = system: SNB-19 CNS
[5] = system: U251 CNS
[6] = system: PC-3 prostate
[7] = system: SK-MEL-5 melanoma
[8] = system: UACC-62 melanoma
[9] = system: LOX IMVI melanoma
[10] = system: SK-MEL-28 melanoma

Measured: growth

Oc1ccccc1/C=N/N=C/c1c(O)ccc2ccccc12
inactive: [1] 70.1% | [2] 100% | [3] 94.2% | [4] 99.4% | [5] 93.2% | [6] 83.8% | [7] 93.1% | [8] 84.4% | [9] 85.2% | [10] 101%

Cc1ccc(CC(=O)O)c(C)c1
inactive: [1] 103% | [2] 97.2% | [3] 92.1% | [4] 102% | [5] 99.3% | [6] 98.3% | [7] 106% | [8] 98.8% | [9] 98% | [10] 113%

CNc1ccc(Nc2ccc(S(=O)(=O)O)cc2)c2c1C(=O)c1ccccc1C2=O
inactive: [1] 98.6% | [2] 105% | [3] 101% | [4] 104% | [5] 96.6% | [6] 101% | [7] 99.9% | [8] 94.6% | [9] 88.2% | [10] 112%

O=C(/C=C\c1ccc(NCc2ccc(C(=O)O)cc2)cc1)CCl
inactive: [1] 72.4% | [2] 84.9% | [3] 91.1% | [4] 96.7% | [5] 84.5% | [6] 96.2% | [7] 100% | [8] 84.2% | [10] 104%
active: [9] 5.63%

Nc1ccc(S(=O)(=O)c2ccc(NO)cc2)cc1
inactive: [1] 116% | [2] 101% | [3] 87.8% | [4] 97.1% | [5] 101% | [6] 96.8% | [7] 102% | [8] 115% | [9] 99.5% | [10] 105%

CCN(CC)C(=O)C1(C)CCCC2(C)c3cc(OC(C)=O)ccc3CCC12 (stereo not given)
inactive: [1] 87% | [2] 82.9% | [3] 80.9% | [4] 96.5% | [5] 81.5% | [6] 76.2% | [7] 67.6% | [8] 73.1% | [9] 101% | [10] 88.5%

O=C(N/N=C/c1ccccc1Cl)c1cccc2ccccc12
inactive: [1] 102% | [2] 105% | [3] 83.1% | [4] 98.3% | [5] 98.4% | [6] 99.6% | [7] 104% | [8] 99.8% | [9] 103% | [10] 95.4%

Oc1ccc([S+](c2ccc(O)cc2)c2ccc(O)cc2)cc1
inactive: [1] 97.4% | [2] 108% | [3] 92.5% | [4] 99.7% | [5] 103% | [6] 97.9% | [7] 100% | [8] 101% | [9] 107% | [10] 105%

COc1ccc(NC(=O)/C=C(C)/C=C/C=C(C)/C=C/C2=C(C)CCCC2(C)C)cc1
inactive: [1] 72.5% | [2] 72.4% | [3] 66.3% | [4] 110% | [5] 26.3% | [6] 63.1% | [7] 110% | [8] 77.4% | [9] 68.4% | [10] 105%

CCNc1nnc(COc2ccc(CNC(=O)CCCC/C=C/C(C)C)cc2OC)o1
inactive: [1] 96.9% | [2] 105% | [3] 86.2% | [4] 104% | [5] 98.3% | [6] 104% | [7] 102% | [8] 95% | [9] 93.2% | [10] 104%

CC([C@H]1CCC2C3CCC4C[C@@H](N)CC[C@]4(C)C3CC[C@@]21C)N(C)C (stereo not given in full)
inactive: [2] 15.1% | [3] 55.8% | [4] 98.7% | [5] 65.9% | [6] 64.5% | [8] 50.9% | [9] 17.5%
active: [1] 3.11% | [7] -47.8% | [10] -26.6%

CC(C)OC(=O)[C@H](C)N[P@@](=O)(OC[C@@]1(C)O[C@@H](n2cc(F)c(N)nc2=O)C[C@@H]1O[P@](=O)(N[C@@H](C)C(=O)OC(C)C)Oc1ccccc1)Oc1ccccc1
inactive: [1] 106% | [2] 86% | [3] 78.3% | [4] 73.8% | [5] 93.2% | [6] 71.4% | [7] 90.6% | [8] 99.3% | [9] 80.8% | [10] 93.5%

CCCCCCCCCCCCCCCCNC(=S)N/N=C/c1ccc(O)cc1O
inactive: [1] 50.7% | [2] 37% | [3] 113% | [4] 89.1% | [5] 59.6% | [6] 63.5% | [7] 63.4% | [8] 56.5% | [9] 60.6% | [10] 88.7%

CC(=O)c1nn(-c2ccc(C)cc2)cc1C(=O)c1cc2c(ccc3ccccc32)oc1=O
inactive: [1] 99.3% | [2] 92.4% | [3] 66.4% | [4] 92.6% | [5] 104% | [6] 87.9% | [7] 95.6% | [8] 78.3% | [9] 90.5% | [10] 96.7%

NC(=O)c1c(Nc2ccccc2)nn2cc(-c3nc4ccccc4s3)c(N)nc12
inactive: [1] 101% | [2] 103% | [3] 88.9% | [4] 92.7% | [5] 101% | [6] 91.4% | [7] 97.3% | [8] 97.3% | [9] 94% | [10] 113%

CC[N+](C)(C)N
inactive: [1] 103% | [2] 102% | [3] 80.5% | [4] 95.5% | [5] 101% | [6] 100% | [7] 95.4% | [8] 105% | [9] 90.9% | [10] 94.9%

O=C1CCNC1
inactive: [1] 101% | [2] 106% | [3] 100% | [4] 102% | [5] 87.4% | [6] 95.7% | [7] 104% | [8] 103% | [9] 113% | [10] 102%

CC1(C)Oc2cc3oc(=O)ccc3cc2C[C@@H]1OCCOS(=O)(=O)c1ccc(C#N)cc1
inactive: [1] 92.7% | [2] 97.2% | [3] 93.4% | [4] 96.5% | [5] 101% | [6] 87.3% | [7] 93.6% | [8] 87.1% | [9] 97.6% | [10] 101%

CCC(C)(C)c1ccc(OCCCCCCN2CCN(c3ccc(C)c(Cl)c3)CC2)cc1
inactive: [1] 64.8% | [2] 82.8% | [3] 92.2% | [4] 103% | [5] 104% | [6] 78.1% | [7] 78.1% | [8] 79.2% | [9] 81.8% | [10] 96.5%

Cc1ccc2c(O)c(O)cc(NC(C)CCCN)c2n1 (stereo not given)
inactive: [1] 116% | [2] 47.7% | [3] 108% | [4] 87.7% | [5] 25.7% | [6] 89.2% | [7] 95.7% | [8] 113% | [9] 31.2% | [10] 131%

Cc1nnc(/N=C2\NC(=O)/C(=C/C=C/c3ccccc3)S2)s1
inactive: [1] 37% | [2] 92.8% | [3] 66.5% | [4] 53.7% | [5] 49.5% | [6] 39.2% | [7] 44.2% | [8] 46.1% | [9] 44.3% | [10] 59.8%

CCOc1ccc(N(C)c2ccc(/C=C/C3=[N+](C)c4ccccc4C3(C)C)cc2)cc1
inactive: [1] 18.9% | [3] 41.6% | [4] 26.8% | [8] 28.5% | [10] 19%
active: [2] -25.1% | [5] -82.8% | [6] 0.484% | [7] 2.07% | [9] -48.1%

COc1ccc(C(O)(c2ccccc2)C(C(=O)O)c2ccccc2)cc1 (stereo not given)
inactive: [1] 107% | [2] 91.3% | [3] 94.6% | [4] 96.9% | [5] 116% | [6] 85.8% | [7] 102% | [8] 93.6% | [9] 96.7% | [10] 112%

COc1ccc(Nc2c3ccccc3nc3ccccc23)cc1
inactive: [1] 25.2% | [3] 16.2% | [4] 53.2% | [5] 16.1% | [6] 32.6% | [7] 24.8% | [8] 47.6% | [9] 21.3% | [10] 49.7%
active: [2] 8.49%

CCCCCCCCCCCCCCCC[n+]1cccc(C#N)c1
inactive: [1] 13.1% | [2] 27.1% | [3] 74.8% | [4] 26.4% | [5] 29.7% | [6] 25.1% | [7] 58.3% | [8] 83.9% | [9] 12.4% | [10] 83%

C[C@H]1C[C@@H](n2cnc3c(N)nccc32)[C@H](O)[C@@H]1O
inactive: [1] 87.8% | [2] 89.2% | [3] 100% | [4] 82% | [5] 69.2% | [6] 110% | [7] 96.7% | [8] 98.7% | [9] 79.8% | [10] 88%

CC(C)(C)C(=O)OCOP(=O)(OCOC(=O)C(C)(C)C)C1CC(O)N(O)C1=O (stereo not given)
active: [2] 6.67% | [5] 6.74% | [8] 9.68% | [10] 8.22%
inactive: [1] 34.7% | [3] 51.2% | [4] 16.1% | [6] 58.9% | [7] 58.4% | [9] 30.4%

CC(CCN1CCN(CCC(C)CC(C)(C)C)C1CC(C)CC(C)(C)C)CC(C)(C)C (stereo not given)
inactive: [1] 87.5% | [2] 39.4% | [3] 80.7% | [4] 102% | [5] 91.6% | [6] 56.7% | [7] 108% | [8] 103% | [9] 81.8% | [10] 105%
